Cruzain inh Det = qHTS Assay for Promiscuous and Specific Inhibitors of Cruzain (with detergent); Cruzipain (Trypanosoma cruzi), P25779; purified cruzain, Z-FR-AMC fluorescence, 0.01% Triton; Potency, µM, for inactives: max response, negative = inhibition, usual class: inhibitors; 0.43% of 200,000 active; AID 1478, 2009;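 also: plate controls were neutral wells for no effect and buffer without enzyme for full effect; nearly all actives have a fitted effect of over 40% in size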
Target sequence (P25779 123-467 limits assumed): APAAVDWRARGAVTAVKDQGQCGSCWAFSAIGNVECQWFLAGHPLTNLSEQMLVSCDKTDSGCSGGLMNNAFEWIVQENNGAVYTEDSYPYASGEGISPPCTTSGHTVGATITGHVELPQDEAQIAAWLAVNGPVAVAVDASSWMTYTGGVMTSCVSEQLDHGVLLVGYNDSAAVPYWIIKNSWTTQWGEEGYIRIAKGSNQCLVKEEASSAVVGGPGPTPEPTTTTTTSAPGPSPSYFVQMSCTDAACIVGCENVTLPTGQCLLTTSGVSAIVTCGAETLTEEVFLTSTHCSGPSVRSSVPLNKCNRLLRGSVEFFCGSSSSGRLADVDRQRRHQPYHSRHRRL
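Purified cruzain (1.5 nM final) was preincubated with compounds for 15 min at room temperature in 100 mM sodium acetate pH 5.5, 5 mM DTT, 0.01% Triton X-100. Reaction started with 2 uM Z-FR-AMC; AMC fluorescence change over 60 s gave activity.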
Cruzain noTriton = qHTS Assay for Promiscuous and Specific Inhibitors of Cruzain (without detergent). purified cruzain, Z-FR-AMC fluorescence, no detergent. Cruzipain (Trypanosoma cruzi), P25779. 2.3% of 200,000 active. Potency, µM, for inactives: max response, negative = inhibition, usual class: inhibitors;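 also: plate controls were enzyme without inhibitor for no effect and buffer without enzyme for full effect; nearly all actives have a fitted effect of over 40% in size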
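Detergent-free condition (0.00005% Triton X-100) in acetate buffer pH 5.5 with DTT. 1.5 nM enzyme and compound were pre-mixed 15 min, then 2 uM Z-FR-AMC substrate added; reaction progress from fluorescence change between first and third reads (60 s).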
The depositor's hits bear a star. Shown are actives, neighbours in structure and some others; about 2.4% of the full set was active somewhere. Calls follow the shape of the dose curve; as a rule, active = well fitted curve in the direction sought with a large enough effect; inconclusive = small, poorly fitted or top-dose-only effect, or another doubt; inactive = no such curve, though single readings can be large; an effect the other way counts as inactive or inconclusive. Potency is read from the fitted curve at half-maximal effect.

Results for c1ccc(C2CC(c3ccccc3)n3c(nc4ccccc43)N2)cc1 (stereo not given) ?
Cruzain inh Det: 1.5%; Cruzain noTriton: 12.6µM*

What do the screens show for `CCC(c1nnnn1Cc1cccs1)N1CCN(c2nc3ccccc3s2)CC1` (stereo not given)?
Cruzain inh Det: -2.8%; Cruzain noTriton: inconclusive

What do the screens show for `CN(c1ccccc1)S(=O)(=O)c1ccc(NC(=O)c2ccc(-c3ccccc3)cc2)cc1`?
Cruzain inh Det: 2.8%; Cruzain noTriton: 25.1µM*

Results for COc1ccc(C)cc1NC(=O)C(NS(=O)(=O)c1cccs1)c1ccccc1 (stereo not given) ?
Cruzain inh Det: -2.4%; Cruzain noTriton: -25.2%

How did COc1cccc(NC(=O)CCc2nc3c(C)nn(-c4ccc(C)cc4)c3n(C)c2=O)c1 do in these assays?
Cruzain inh Det: 0.8%; Cruzain noTriton: 10.1%

How did Cc1ccccc1Cn1c(CCCNC(=O)C2CCCCC2)nc2ccccc21 do in these assays?
Cruzain inh Det: -7.7%; Cruzain noTriton: -5.7%

Results for CCc1nnc(NS(=O)(=O)c2ccc(NC(=S)Nc3ccc(F)cc3)cc2)s1 ?
Cruzain inh Det: -4.3%; Cruzain noTriton: 11.6%

Results for Cc1cc(-c2ccc(N=Nc3cc(S(=O)(=O)O)c4ccccc4c3N)c(C)c2)ccc1N=Nc1cc(S(=O)(=O)O)c2ccccc2c1N ?
Cruzain inh Det: 7.94µM*; Cruzain noTriton: inconclusive

How did COc1cc2c(cc1OC)-c1cc(N3CCCCCC3)nc(=O)n1CC2 do in these assays?
Cruzain inh Det: -15.1%; Cruzain noTriton: 12.6µM*

What do the screens show for `COc1ccc(CCNC(=O)Cn2c(C)c3cnn(-c4ccccc4)c(=O)c3c2C)cc1OC`?
Cruzain inh Det: -3.1%; Cruzain noTriton: 0.8%

How did O=C(COC(=O)c1ccc(-c2ccc([N+](=O)[O-])cc2)o1)NC(=O)NC12CC3CC(CC(C3)C1)C2 do in these assays?
Cruzain inh Det: -5.0%; Cruzain noTriton: 25.1µM*

Results for COc1ccc(N=C2C(=Nc3ccc(OC)cc3)N(c3ccccc3)C(=S)N2C(=O)c2ccc(Cl)cc2)cc1 ?
Cruzain inh Det: -2.6%; Cruzain noTriton: 3.98µM*

How did Cc1nn(-c2ccccc2)c(N2CCCC2)c1/C=C1\N=C(c2ccc(OC(C)C)cc2)OC1=O do in these assays?
Cruzain inh Det: 1.41µM*; Cruzain noTriton: 5.01µM*

How did Cc1ccc(NC(=O)Cn2nc(-c3ccccc3)nc(Cc3ccccc3)c2=O)cc1 do in these assays?
Cruzain inh Det: 1.3%; Cruzain noTriton: -12.1%

Results for COc1ccc(S(=O)(=O)N2CCN(c3c(C)cccc3C)CC2)cc1OC ?
Cruzain inh Det: -9.7%; Cruzain noTriton: 4.3%

What do the screens show for `O=C(CSc1nc2c(sc3ccccc32)c(=O)n1-c1ccccc1)NCc1ccco1`?
Cruzain inh Det: -13.8%; Cruzain noTriton: inconclusive

Results for CCc1nc2ccccc2n1CCCCOc1ccccc1C ?
Cruzain inh Det: -7.2%; Cruzain noTriton: 11.9%

Results for Clc1ccc2oc(-c3cccnc3NCc3ccccc3)nc2c1 ?
Cruzain inh Det: -14.2%; Cruzain noTriton: -5.9%

What do the screens show for `COc1ccc(C(C(=O)NC2CCCC2)N(C(=O)c2snc(-c3ccc(F)cc3)c2N)c2ccc(F)cc2)cc1` (stereo not given)?
Cruzain inh Det: 3.2%; Cruzain noTriton: 25.1µM*

Results for Cc1cccc(NC(=O)c2cnc3sc(N4CCCC4)nn3c2=O)c1C ?
Cruzain inh Det: -0.7%; Cruzain noTriton: -1.2%

What do the screens show for `O=C(Nc1ccc(O)c(-c2nc3ccccc3s2)c1)C1=COCCO1`?
Cruzain inh Det: -6.0%; Cruzain noTriton: 2.4%

How did CC(=O)Nc1ccc(C2Sc3ccccc3NC3=C2C(=O)c2ccccc23)cc1 (stereo not given) do in these assays?
Cruzain inh Det: -8.6%; Cruzain noTriton: -5.3%

What do the screens show for `CCc1ccc2[nH]c(O)c(N=Nc3nc(-c4ccccc4)cs3)c2c1`?
Cruzain inh Det: -4.8%; Cruzain noTriton: 20µM*

Results for O=c1cc(NCc2ccccc2)nc2n1CCCS2 ?
Cruzain inh Det: -2.7%; Cruzain noTriton: 25.1µM*

Results for CCN(CCCNC(=O)c1cc2cc3ccc(OC)cc3nc2s1)c1cccc(C)c1 ?
Cruzain inh Det: -11.4%; Cruzain noTriton: inconclusive

Results for COc1ccccc1NC(=O)c1c(NC(=O)c2ccco2)sc2c1CCC(C(C)(C)C)C2 (stereo not given) ?
Cruzain inh Det: -1.3%; Cruzain noTriton: -6.4%

Results for CCOC(=O)CCc1c(C)c2ccc(OCc3nn[nH]n3)cc2oc1=O ?
Cruzain inh Det: -7.3%; Cruzain noTriton: 0.3%

What do the screens show for `Nc1c(C(=O)Nc2ccc([As](=O)(O)O)cc2)cnc2nnnn12`?
Cruzain inh Det: 3.0%; Cruzain noTriton: -1.0%

Results for O=[N+]([O-])c1ccc(-c2nc(-c3ccc(F)cc3)c(-c3ccncc3)[nH]2)cc1 ?
Cruzain inh Det: -5.2%; Cruzain noTriton: inconclusive

How did COc1ccc(/C=N/NC(=O)c2nc(Cl)c(Cl)c(N)c2Cl)cc1COc1ccccc1F do in these assays?
Cruzain inh Det: -0.3%; Cruzain noTriton: -8.4%

Source: PubChem
